Experimental findings from ChEMBL document CHEMBL5308541, “MAIP: An Open-Source Tool to Enrich High-Throughput Screening Output and Identify Novel, Druglike Molecules with Antimalarial Activity” (ACS Med Chem Lett, 2023) are described below.

The whole screen tested about 4,800 compounds, of which about 410 (8.5%) showed an effect of 50% or more. Only a selection was taken, and strong results are over-represented in it overall.

The experiment concerns Plasmodium falciparum. Kind of experiment: Confirmatory screen in NF54 pLDH assay, in single point, at 2uM, 72h. In kind it is functional, Erythrocyte. Particulars: timepoint 72 hour.
On to `COc1ccc2cc(NC(=O)c3cc(-c4c(C)nn(C)c4C)[nH]n3)cnc2c1`, for which the % Inhibition (commonly the drop in the measured response relative to a control, in per cent) was determined as 81%.
For `CCOc1ccc2nc(CN(CC)CC3CCN(C4CCN(C)CC4)CC3)ccc2c1`, the “% Inhibition” value was 99%.
For `COc1ccc(CNCc2cc3ccccc3[nH]2)cc1CN(C)C`, the “% Inhibition” value is recorded as 36%.
The figure for `c1cncc(-c2ccc(CNC3CCN(Cc4cccs4)CC3)cc2)c1` is 86%; for `O=C(NC1CCN(CCOc2ccc(Cl)cc2)CC1)c1c[nH]c2ccncc2c1=O` it is 100%.
Regarding `COc1ccnc(NCCCc2nc(-c3ccncc3)cs2)n1`, the “% Inhibition” value is 64%.
With `COc1ccc(-c2cncc(C(=O)NCC3CCN(CCN(C)C)CC3)c2)cc1`, the “% Inhibition” value is listed as 96%.
With `Cc1ccc(-c2cc(C(=O)NC3CCN(C4CCN(C)CC4)CC3)n[nH]2)cc1C` the figure was 102%; with `O=C(Nc1cncnc1N1CCCC1)c1cc(F)cc2[nH]cnc12`, -8%.
On to `Cc1ccccc1CN1CCC(CNc2c3c(nc4ccccc24)CCC3)CC1`, for which the “% Inhibition” value is 103%.
With `Nc1ccnc(-c2cccc3[nH]ccc23)c1` the figure was 0%.
The figure for `Oc1cccc2c1CCC[C@@H]2NCc1ccc2occc2c1` is 55%; for `CN1CCC(N(Cc2ccccc2)C(=O)c2cc3cnccc3[nH]2)CC1` it is 58%; for `N#Cc1ccc(N2C[C@H](COCC3CC3)C3(CCN(Cc4cccc(O)c4)CC3)C2)cc1C(F)(F)F` it is 89%.
With `CCn1cc(-c2cccc(C(=O)N[C@@H](C)CN3CCc4ccccc4C3)c2)cn1` the figure was 38%; with `CCCN1CCC(Nc2cc(C)nc3ccccc23)CC1`, 89%; with `Cc1ccc2nccc(N3CCC(N4CCC(O)CC4)CC3)c2c1`, 12%.
For `COc1ccc2[nH]cc(-c3ccc(N)nc3)c2c1`, the “% Inhibition” value is -21%.
The figure for `CN(C[C@H](O)COc1cccc(CNCCCOc2cccnc2)c1)C1CCCCC1` is 44%; for `CCNc1cc(C)nc(NCCNC(=O)Nc2cc(F)cc(F)c2)n1` it is 92%.
The figure for `O=C(Nc1cnc2c(c1)COCC2)c1cc2c(OC(F)(F)F)cccc2[nH]1` is 102%; for `COCCN1CCC[C@@]2(CCN(c3ccnc4cc(Cl)ccc34)C2)C1` it is 101%; for `Cc1cnccc1NCCNCc1ccc(OC(C)C)c(Cl)c1` it is 84%.
On to `C[C@H](Nc1nc(N)c2ccccc2n1)c1cccc(-n2cncn2)c1`, for which the “% Inhibition” value is on record as 29%.
With `Cc1ccccc1-c1cccc(CNCCCN2CCC[C@H](O)C2)c1` the figure was 17%; with `CCN1CCN(c2ccccc2CNCCC2CCN(C)CC2)CC1`, 2%.
Turning to `COc1ccc(-c2cc(-c3ccccc3O)n([C@@H]3C(=O)Nc4ccc(Br)cc43)n2)cc1`, the “% Inhibition” value was determined as 46%.
As for `O=C1C2CCCCC2C(c2c(-c3ccccc3)[nH]c3ccccc23)N1Cc1ccccc1` (stereo not given), the “% Inhibition” value is listed as 33%.
The figure for `Brc1ccc2[nH]c3c(c2c1)CCCC3NC1CCc2[nH]cnc2C1` (stereo not given) is 104%.
With `N[C@H]1CC[C@@H](NC2CCN(c3ccc(F)c(F)c3)CC2)CC1` the figure was 35%.
With `COc1ccc2c(N3CC[C@H](CN4CCCC4)C3)ccnc2c1` the figure was 102%.
Consider `CNc1nc(C)c(-c2ccnc(Nc3cccc(S(C)(=O)=O)c3)n2)s1`, for which the “% Inhibition” value is 45%.
Regarding `Cc1cc(O)c(Cl)cc1-c1cccc2c(N)ccnc12`, the “% Inhibition” value is given as 94%.
With `CCCN1CCC(N2CC(c3cccnc3)C(c3nc(C4CCCC4)no3)C2)CC1` (stereo not given) the figure was 10%; with `Oc1ccc(OC(F)(F)F)cc1-c1ccc2nccn2n1`, 92%; with `c1ccc2c(c1)CN(c1ncnc3[nH]ccc13)CC1(CCOCC1)O2`, -5%.
As for `NCCCCc1c(-c2cccnc2)[nH]c2c(Cl)cc(Cl)cc12`, the “% Inhibition” value is given as 75%.
Take `O=C(NCC1CC1)c1cc2c(OCc3ccc(Cl)cc3)cccc2[nH]1`: the “% Inhibition” value is 53%.
`CC(C)(C)n1ncc2c(NCc3ccc4cccnc4c3O)ncnc21`: the “% Inhibition” value is recorded as 37%.
For `c1ccc(-c2nc3c(c(NCCNc4ncccn4)n2)CCC3)nc1`, the “% Inhibition” value came out at 23%.
The figure for `c1ccc2c(CNCCC3CCN(c4ccncc4)CC3)csc2c1` is 95%; for `COc1ccc2c(C)cc(NCCCN3CCC[C@H](C(N)=O)C3)nc2c1` it is 100%.
With `Cc1cc(N2CCC(NCCCN3CCCc4ccccc43)CC2)nc(N)n1` the figure was 88%; with `CNc1nc(N[C@H]2CCCN(Cc3ccc(Cl)cc3)C2)nc2c1CCC2`, 100%; with `CN(C)C1CCN(CCN[C@H]2CCc3ccc(F)cc32)CC1`, 97%.
For the compound `Cc1nc2ccc(CNC3CCN(c4ccc(F)c(F)c4)CC3)cc2[nH]1`, the “% Inhibition” value is recorded as 64%.
With `O=C(NCCNc1ccnc2ccncc12)c1ccc(C(F)(F)F)cc1` the figure was 43%; with `CN(CCCc1cc(-c2ccc(F)cc2)n[nH]1)CC1CCNCC1`, 17%; with `Cc1cnccc1NCCNCc1cccc(OCCCCN2CCOCC2)c1`, 95%.
As for `COc1cc2nc(-c3ccc(F)c4cccnc34)nc(N)c2cc1OC`, the “% Inhibition” value came out at 102%.
On to `Nc1ccc(Nc2ccc(F)cc2)c2ccncc12`, for which the “% Inhibition” value is recorded as 70%.
With `O=C(CCc1nnc(-c2ccc(-c3ccccc3)cc2)o1)NC[C@@H]1CCCN2CCCC[C@H]12` the figure was 86%; with `c1ccc2c(Nc3ccc4[nH]cnc4c3)c3ccccc3nc2c1`, 102%.
On to `Clc1ccc2[nH]c3c(c2c1)CCCC3NC1CCN(C2CCOC2)CC1` (stereo not given), for which the “% Inhibition” value worked out at 96%.
`Cc1cccc(Nc2ccnc(Nc3ccc(N4CCN(C)CC4)cc3)n2)c1`: the “% Inhibition” value was found to be 99%.
With `CCN(Cc1cnn(-c2cccc(Cl)c2)c1)CC1CCN(C2CCN(C)CC2)CC1`, the “% Inhibition” value is 92%.
The figure for `Cc1sc2nc(-c3ccccn3)nc(NCCc3nccn3C)c2c1-c1ccccc1` is 65%; for `CN1CCN(CCOc2ccccc2CN(C)Cc2cc3cc(F)ccc3[nH]2)CC1` it is 104%.
With `Nc1ccc(-c2cc(OC(F)(F)F)ccc2O)cn1` the figure was 14%; with `O[C@H]1CCN(Cc2ccccc2CNc2cccc(-n3ccnc3)n2)C1`, 101%; with `FC(F)(F)c1ccc(N2CCC[C@H](NC3CCN(Cc4ccco4)CC3)C2)nc1`, 38%.
For `CCc1ccc2ncnc(NCCCN3CCN(CCO)CC3)c2c1`, the “% Inhibition” value is listed as 85%.
Regarding `CN(C)C1(CNc2nc(C(F)(F)F)nc3cc4c(cc23)OCO4)CCCCCC1`, the “% Inhibition” value stood at 49%.
`COc1ccc2cc(-c3cc(N)ccn3)[nH]c2c1`: the “% Inhibition” value came to 89%.
As for `Cc1nc2ccc(Oc3ccccc3)cc2c(O)c1CN(C)C1CCN(C)CC1`, the “% Inhibition” value is given as 28%.
With `CN(C)C1(CNc2nc(C(F)(F)F)nc3cc(F)ccc23)CCCCCC1` the figure was 57%; with `CN(C[C@H](O)COc1ccccc1CN1CCC(c2ccncc2)CC1)C1CCCCC1`, 84%.
In the case of `Cc1cc(NCCCN2CCC[C@H](O)C2)c2cc(F)ccc2n1`, the “% Inhibition” value was 31%.
`CC(C)c1ccc(CN2CCC[C@@](O)(CNCCN3CCNCC3)C2=O)cc1`: the “% Inhibition” value amounted to 29%.
The figure for `CCOc1ccc2nc(N3CCC(N4CCC([C@H](O)c5cccnc5)CC4)CC3)nc(C)c2c1` is 8%; for `Cc1cc(N2CCC(NCCc3c[nH]cn3)CC2)nc(-c2ccccc2)n1` it is 11%; for `c1ccc(-c2ccnc(C3CCN(CC45CNCC4C5)CC3)n2)cc1` (stereo not given) it is 96%.
As to `NCC1(O)CCN(c2ccnc3cc(F)c(Cl)cc23)CC1`, the “% Inhibition” value is 97%.
In the case of `COC(CN(Cc1nc(N)nc(Nc2ccc(C)cc2)n1)Cc1nc(N)nc(Nc2ccc(C)cc2)n1)OC`, the “% Inhibition” value was determined as 94%.
`O[C@@H](CNCc1cc2cc(Cl)c(Cl)cc2[nH]1)c1ccc(F)cc1`: the “% Inhibition” value worked out at 80%.
